System: Vero E6 infected with SARS-CoV-2
Experiment: inhibition of SARS-CoV-2 cytopathic effect; higher = more antiviral protection, active = above 15
Conditions: 48 h

Measured: inhibition of SARS-CoV-2 cytopathic effect

COc1cc2c(cc1OC)-c1cc3ccc(OC)c(OC)c3c[n+]1CC2 [palmatine-chloride]
inactive: 1 nM -2.25% | 8.33 nM 0.72% | 100 nM -0.15% | 833.33 nM -2.8% | 10000 nM 2.04%

Cc1cc(C)c2c(N)c(C(=O)NCc3ccc(Cl)cc3)sc2n1
inactive: 1 nM 1.18% | 8.33 nM -1.88% | 100 nM -0.97% | 833.33 nM -0.85% | 10000 nM 0.14%

Oc1ccc(OCc2ccccc2)cc1 [monobenzone]
inactive: 1 nM -1.3% | 8.33 nM -1.35% | 100 nM -0.07% | 833.33 nM -0.61% | 10000 nM -2.93%

Nc1ncn([C@@H]2O[C@H](CO)[C@@H](O)[C@H]2O)c(=O)n1 [azacitidine]
inactive: 1 nM -3.6% | 8.33 nM 0.66% | 100 nM 0.98% | 833.33 nM -0.22% | 10000 nM 0.95%

CC1(C)OC(=O)C(OCC2CC2)=C1c1ccc(S(C)(=O)=O)cc1 [firocoxib]
inactive: 1 nM -1.63% | 8.33 nM -1.5% | 100 nM 0.34% | 833.33 nM 0.04% | 10000 nM -1.02%

Cc1cc(C)c(NC(=O)N(Cc2ccc3c(c2)Cc2ccccc2-3)C2CCCCCC2)c(C)c1
inactive: 1 nM 0.2% | 8.33 nM 0.24% | 100 nM 1.89% | 833.33 nM 3.17% | 10000 nM -1.02%

CCc1cccc(CC)c1NC(=O)N1Cc2[nH]nc(NC(=O)c3ccc(N4CCN(C)CC4)cc3)c2C1
inactive: 1 nM -4.07% | 8.33 nM 1.98% | 100 nM 1.34% | 833.33 nM 1.38% | 10000 nM -0.02%

Reference: the supplement of paper PMC13380429
